The values below come from ChEMBL document CHEMBL1961873, “Compounds: GSK PKIS; Assays: Nanosyn kinase panel” (2012).

Test [1] deals with Tyrosine-protein kinase Fyn (Homo sapiens) (UniProt P06241). The settings on record: at 1 µM.
Test [2] addresses Tyrosine-protein kinase HCK (Homo sapiens) (UniProt P08631). The settings on record: at 0.1 µM.
Test [3] has the same target. The conditions noted are these: at 1 µM.
In test [4] the target is Insulin-like growth factor 1 receptor (Homo sapiens) (UniProt P08069). The settings on record: at 0.1 µM.
Test [5] has the same target. The conditions noted are these: at 1 µM.
In test [6] the target is Insulin receptor (Homo sapiens) (UniProt P06213). The settings on record: at 0.1 µM.
Test [7] shares this target. The conditions noted are these: at 1 µM.
Test [8] has as its target Insulin receptor-related protein (Homo sapiens) (UniProt P14616). The settings on record: at 0.1 µM.
For test [9] the target is unchanged. The settings on record: at 1 µM.
For test [10], the target named is T1, Tyrosine-protein kinase ITK/TSK (Homo sapiens) (UniProt Q08881).
T1 sequence (whole entry): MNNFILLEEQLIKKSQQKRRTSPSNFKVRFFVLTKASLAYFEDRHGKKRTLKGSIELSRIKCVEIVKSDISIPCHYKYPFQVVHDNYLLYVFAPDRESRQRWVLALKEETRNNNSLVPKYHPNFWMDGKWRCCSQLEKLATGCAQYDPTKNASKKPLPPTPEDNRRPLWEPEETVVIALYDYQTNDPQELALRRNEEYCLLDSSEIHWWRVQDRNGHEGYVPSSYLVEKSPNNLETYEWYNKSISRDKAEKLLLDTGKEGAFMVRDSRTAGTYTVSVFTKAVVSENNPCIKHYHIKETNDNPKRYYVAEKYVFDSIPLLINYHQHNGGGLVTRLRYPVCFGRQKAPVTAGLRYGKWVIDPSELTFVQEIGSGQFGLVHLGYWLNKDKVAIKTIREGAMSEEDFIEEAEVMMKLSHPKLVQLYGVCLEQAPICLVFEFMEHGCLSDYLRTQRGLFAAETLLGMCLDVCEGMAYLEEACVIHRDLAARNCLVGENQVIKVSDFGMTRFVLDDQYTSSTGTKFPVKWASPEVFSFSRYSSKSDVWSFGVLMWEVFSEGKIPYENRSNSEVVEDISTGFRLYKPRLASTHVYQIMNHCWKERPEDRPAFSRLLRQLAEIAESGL
The settings on record: at 0.1 µM.

Test [11] deals with T1, Tyrosine-protein kinase ITK/TSK (Homo sapiens). The settings on record: at 1 µM.
In test [12] the target is Tyrosine-protein kinase JAK1 (Homo sapiens) (UniProt P23458). The settings on record: at 0.1 µM.
Test [13] shares this target. The settings on record: at 1 µM.
Test [14] deals with Tyrosine-protein kinase JAK2 (Homo sapiens) (UniProt O60674). The settings on record: at 0.1 µM.
For test [15] the target is unchanged. The conditions noted are these: at 1 µM.
The target of test [16] is T2, Tyrosine-protein kinase JAK3 (Homo sapiens) (UniProt P52333).
T2 sequence (whole entry): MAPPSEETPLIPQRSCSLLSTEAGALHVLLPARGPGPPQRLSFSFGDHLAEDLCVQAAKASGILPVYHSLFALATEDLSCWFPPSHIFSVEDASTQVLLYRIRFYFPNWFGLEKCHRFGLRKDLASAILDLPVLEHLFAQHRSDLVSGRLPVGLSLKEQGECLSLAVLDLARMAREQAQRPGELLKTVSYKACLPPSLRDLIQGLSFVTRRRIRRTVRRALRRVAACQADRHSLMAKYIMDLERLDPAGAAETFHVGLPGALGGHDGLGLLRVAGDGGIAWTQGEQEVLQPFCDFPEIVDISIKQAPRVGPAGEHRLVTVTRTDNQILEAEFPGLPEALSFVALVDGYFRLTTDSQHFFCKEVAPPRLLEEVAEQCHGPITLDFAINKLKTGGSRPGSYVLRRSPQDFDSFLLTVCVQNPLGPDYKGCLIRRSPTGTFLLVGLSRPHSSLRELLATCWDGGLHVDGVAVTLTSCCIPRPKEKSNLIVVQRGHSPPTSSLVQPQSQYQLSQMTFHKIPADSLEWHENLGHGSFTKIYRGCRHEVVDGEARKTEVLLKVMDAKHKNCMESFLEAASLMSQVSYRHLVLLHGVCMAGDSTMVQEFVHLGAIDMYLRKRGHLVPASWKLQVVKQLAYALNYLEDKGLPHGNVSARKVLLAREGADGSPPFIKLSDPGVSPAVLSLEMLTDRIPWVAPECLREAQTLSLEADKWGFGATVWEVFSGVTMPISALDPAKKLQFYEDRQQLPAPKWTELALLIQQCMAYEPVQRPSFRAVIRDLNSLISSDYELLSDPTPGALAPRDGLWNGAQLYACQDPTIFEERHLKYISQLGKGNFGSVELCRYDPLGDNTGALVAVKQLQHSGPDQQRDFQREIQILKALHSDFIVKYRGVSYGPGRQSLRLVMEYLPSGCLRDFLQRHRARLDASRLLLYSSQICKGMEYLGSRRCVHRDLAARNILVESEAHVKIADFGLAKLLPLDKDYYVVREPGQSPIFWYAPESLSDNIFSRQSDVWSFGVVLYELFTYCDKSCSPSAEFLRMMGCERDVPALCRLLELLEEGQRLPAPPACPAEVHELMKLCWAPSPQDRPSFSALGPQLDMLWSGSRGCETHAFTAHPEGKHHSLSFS
The conditions noted are these: at 0.1 µM.

In test [17] the target is T2, Tyrosine-protein kinase JAK3 (Homo sapiens). The conditions noted are these: at 1 µM.
In test [18] the target is Vascular endothelial growth factor receptor 2 (Homo sapiens) (UniProt P35968). The conditions noted are these: at 0.1 µM.
Test [19] shares this target. The settings on record: at 1 µM.
In test [20] the target is Mast/stem cell growth factor receptor Kit (Homo sapiens) (UniProt P10721). The conditions noted are these: at 0.1 µM.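 Also: values are mean inhibition of KIT, from the GSK PKIS dataset.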
Chain of Mast/stem cell growth factor receptor Kit (Homo sapiens) (P10721 whole entry): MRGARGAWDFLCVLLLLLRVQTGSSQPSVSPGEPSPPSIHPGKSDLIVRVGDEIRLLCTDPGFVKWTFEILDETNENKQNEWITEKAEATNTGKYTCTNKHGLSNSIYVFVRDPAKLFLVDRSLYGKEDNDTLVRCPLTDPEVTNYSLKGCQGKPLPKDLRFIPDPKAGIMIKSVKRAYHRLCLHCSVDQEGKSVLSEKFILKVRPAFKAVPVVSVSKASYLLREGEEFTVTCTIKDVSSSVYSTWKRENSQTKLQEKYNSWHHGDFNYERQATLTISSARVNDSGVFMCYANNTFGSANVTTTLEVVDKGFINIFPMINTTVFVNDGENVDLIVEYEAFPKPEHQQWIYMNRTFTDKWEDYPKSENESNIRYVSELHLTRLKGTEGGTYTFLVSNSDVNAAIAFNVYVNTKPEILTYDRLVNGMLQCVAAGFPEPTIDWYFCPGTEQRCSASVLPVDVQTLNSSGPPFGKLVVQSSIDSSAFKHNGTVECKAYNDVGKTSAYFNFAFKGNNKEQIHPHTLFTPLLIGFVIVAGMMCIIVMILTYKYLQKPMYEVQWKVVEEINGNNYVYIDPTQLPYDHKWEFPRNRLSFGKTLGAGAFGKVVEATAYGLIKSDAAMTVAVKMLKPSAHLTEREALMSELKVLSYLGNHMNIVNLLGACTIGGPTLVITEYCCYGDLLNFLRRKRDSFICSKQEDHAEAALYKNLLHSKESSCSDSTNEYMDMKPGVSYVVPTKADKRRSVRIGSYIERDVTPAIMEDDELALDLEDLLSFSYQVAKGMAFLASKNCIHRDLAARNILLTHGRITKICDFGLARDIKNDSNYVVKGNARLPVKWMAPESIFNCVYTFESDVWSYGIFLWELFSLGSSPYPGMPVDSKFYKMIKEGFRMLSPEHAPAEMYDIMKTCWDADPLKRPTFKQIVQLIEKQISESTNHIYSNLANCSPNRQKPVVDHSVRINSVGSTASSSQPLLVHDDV

Chain of Insulin receptor (Homo sapiens) (P06213 28-758 limits assumed): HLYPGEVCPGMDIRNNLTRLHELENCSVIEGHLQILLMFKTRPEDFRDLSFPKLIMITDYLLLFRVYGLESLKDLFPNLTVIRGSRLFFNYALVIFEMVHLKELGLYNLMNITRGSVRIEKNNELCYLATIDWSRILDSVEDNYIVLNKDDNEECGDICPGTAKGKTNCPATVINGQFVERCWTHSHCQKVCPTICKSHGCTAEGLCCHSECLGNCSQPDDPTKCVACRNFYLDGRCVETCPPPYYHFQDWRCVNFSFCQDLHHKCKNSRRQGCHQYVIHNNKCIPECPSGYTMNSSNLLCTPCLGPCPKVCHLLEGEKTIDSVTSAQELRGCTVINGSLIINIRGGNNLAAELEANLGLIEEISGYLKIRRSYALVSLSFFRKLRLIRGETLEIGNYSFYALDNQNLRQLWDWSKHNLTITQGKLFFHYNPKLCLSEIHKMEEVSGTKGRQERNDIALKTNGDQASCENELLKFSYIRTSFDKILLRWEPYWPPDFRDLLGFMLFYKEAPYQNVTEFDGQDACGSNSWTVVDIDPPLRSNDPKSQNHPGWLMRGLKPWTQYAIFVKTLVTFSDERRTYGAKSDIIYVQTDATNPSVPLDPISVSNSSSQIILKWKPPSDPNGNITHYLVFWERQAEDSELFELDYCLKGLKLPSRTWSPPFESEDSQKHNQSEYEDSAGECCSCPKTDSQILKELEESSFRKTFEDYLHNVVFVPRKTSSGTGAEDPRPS
Chain of Insulin receptor (Homo sapiens) (P06213 763-1382 limits assumed): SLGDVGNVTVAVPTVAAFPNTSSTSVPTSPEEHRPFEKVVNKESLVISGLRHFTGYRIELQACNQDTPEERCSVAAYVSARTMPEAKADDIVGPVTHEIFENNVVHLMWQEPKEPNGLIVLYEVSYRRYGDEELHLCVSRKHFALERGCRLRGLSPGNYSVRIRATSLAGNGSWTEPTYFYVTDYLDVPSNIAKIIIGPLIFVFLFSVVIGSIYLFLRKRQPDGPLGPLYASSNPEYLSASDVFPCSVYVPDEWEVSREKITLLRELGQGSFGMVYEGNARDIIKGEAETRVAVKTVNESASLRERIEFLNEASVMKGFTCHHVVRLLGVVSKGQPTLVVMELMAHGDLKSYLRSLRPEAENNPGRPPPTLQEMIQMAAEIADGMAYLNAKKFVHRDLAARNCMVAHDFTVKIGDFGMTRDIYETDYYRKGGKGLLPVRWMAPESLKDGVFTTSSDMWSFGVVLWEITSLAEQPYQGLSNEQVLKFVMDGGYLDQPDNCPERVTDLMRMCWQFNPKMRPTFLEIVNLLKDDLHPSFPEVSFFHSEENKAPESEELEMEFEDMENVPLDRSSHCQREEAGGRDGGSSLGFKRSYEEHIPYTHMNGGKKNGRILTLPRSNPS
Chain of Tyrosine-protein kinase JAK1 (Homo sapiens) (P23458 whole entry): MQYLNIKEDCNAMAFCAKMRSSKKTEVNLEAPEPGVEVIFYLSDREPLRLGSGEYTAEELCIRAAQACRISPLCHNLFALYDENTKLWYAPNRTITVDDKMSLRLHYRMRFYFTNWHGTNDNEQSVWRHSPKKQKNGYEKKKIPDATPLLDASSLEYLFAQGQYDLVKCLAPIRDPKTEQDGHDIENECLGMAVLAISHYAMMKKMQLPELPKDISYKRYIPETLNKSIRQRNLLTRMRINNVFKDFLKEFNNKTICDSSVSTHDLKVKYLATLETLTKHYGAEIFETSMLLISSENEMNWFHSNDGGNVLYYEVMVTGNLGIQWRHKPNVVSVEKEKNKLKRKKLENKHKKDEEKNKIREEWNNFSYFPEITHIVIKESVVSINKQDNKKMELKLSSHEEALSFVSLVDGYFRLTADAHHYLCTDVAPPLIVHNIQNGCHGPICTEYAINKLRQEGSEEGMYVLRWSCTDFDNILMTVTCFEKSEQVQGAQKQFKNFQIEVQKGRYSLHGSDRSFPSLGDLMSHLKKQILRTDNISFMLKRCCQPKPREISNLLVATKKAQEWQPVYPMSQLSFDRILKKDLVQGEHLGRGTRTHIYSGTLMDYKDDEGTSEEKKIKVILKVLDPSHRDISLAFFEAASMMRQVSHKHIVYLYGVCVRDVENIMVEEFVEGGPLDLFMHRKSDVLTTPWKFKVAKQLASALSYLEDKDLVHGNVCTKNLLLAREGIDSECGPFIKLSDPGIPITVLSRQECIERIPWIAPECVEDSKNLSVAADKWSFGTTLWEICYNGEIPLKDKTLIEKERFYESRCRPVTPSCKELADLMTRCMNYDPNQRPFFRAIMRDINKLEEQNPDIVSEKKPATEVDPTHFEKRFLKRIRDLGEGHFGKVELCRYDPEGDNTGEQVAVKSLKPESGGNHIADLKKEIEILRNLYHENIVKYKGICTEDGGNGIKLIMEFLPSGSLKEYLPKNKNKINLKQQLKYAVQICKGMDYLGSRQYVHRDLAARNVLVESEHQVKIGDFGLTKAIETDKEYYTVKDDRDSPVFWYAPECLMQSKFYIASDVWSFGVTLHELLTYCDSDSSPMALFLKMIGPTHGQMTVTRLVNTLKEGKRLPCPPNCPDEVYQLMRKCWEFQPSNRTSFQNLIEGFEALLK
Chain of Vascular endothelial growth factor receptor 2 (Homo sapiens) (P35968 whole entry): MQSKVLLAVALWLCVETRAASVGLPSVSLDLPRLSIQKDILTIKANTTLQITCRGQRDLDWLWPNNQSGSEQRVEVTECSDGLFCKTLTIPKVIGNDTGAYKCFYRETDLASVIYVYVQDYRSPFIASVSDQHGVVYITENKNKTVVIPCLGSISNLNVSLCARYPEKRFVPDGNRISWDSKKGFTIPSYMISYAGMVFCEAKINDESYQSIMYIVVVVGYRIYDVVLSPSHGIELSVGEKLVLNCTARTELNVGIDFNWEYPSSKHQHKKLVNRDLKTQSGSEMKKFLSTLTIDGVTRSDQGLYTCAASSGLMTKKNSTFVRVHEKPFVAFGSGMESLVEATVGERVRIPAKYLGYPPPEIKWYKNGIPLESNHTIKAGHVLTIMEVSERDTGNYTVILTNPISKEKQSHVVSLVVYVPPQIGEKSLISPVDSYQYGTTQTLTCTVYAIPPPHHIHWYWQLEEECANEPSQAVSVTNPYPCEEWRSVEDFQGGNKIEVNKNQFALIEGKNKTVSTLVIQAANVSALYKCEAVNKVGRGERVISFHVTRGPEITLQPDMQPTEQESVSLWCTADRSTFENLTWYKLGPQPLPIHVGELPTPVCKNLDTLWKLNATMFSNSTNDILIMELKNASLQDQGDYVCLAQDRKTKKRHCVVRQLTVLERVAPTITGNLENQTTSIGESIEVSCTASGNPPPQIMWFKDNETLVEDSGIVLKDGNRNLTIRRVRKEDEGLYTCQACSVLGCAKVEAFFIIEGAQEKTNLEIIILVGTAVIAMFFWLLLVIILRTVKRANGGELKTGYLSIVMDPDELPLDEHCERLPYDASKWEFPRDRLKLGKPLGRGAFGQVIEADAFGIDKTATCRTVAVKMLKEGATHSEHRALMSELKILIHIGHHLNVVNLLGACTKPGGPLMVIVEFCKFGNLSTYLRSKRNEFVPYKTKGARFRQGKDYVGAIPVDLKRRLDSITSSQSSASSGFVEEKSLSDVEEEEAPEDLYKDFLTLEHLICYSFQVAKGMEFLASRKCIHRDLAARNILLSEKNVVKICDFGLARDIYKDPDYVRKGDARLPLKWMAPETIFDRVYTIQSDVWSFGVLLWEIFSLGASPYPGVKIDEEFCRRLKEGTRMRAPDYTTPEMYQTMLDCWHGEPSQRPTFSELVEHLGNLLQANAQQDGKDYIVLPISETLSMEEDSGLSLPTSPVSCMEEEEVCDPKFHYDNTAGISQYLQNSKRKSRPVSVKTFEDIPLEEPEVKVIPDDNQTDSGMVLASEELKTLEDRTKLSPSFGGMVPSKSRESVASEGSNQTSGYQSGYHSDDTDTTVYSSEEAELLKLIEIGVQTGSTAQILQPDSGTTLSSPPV

Take `O=S(=O)(CCNCc1ccc(-c2ccc3ncnc(Nc4ccc(OCc5cccc(F)c5)c(Cl)c4)c3c2)o1)c1ccccc1`: the inhibition in [1] was found to be 4.09%; in test [2] it was 7.05%; in test [3] it was 8.65%; in [4] it was 4.87%; in [5], 7.55%; in test [6] it was 3.73%. In addition, the inhibition was found to be 6.24% in test [7]; 4.04% in [8]; 4.07% in test [9]; 0.82% in [10]; 2.79% in test [11]; 3.16% in test [12]. In addition, the inhibition in [13] was 5.23%; in test [14], 1.04%; in [15], 1.11%; in test [16] it was -3.52%; in [17], -1.28%; in test [18], 5.96%. In addition, the inhibition in test [19] was 8.62%; in test [20] it was 6.8%.
For the compound `Fc1ccc(-c2nn3ncccc3c2-c2ccnc(Nc3ccc4c(c3)OCCO4)n2)cc1`, the inhibition turned out to be 88% in test [1]; 26.3% in test [2]; 71.5% in [3]; 8.14% in test [4]; 3.49% in test [5]; 7.04% in [6]. In addition, the inhibition in [7] is 18.3%; in test [8], 2.61%; in [9], 1.61%; in [10], 1.51%; in test [11], 0.31%; in test [12] it was 3.02%. Moreover, the inhibition in [13] is 2.04%; in [14], 0.34%; in test [15] it was 1.88%; in test [16], -0.15%; in test [17], -1.41%; in [18], 30.6%. Further, the inhibition was found to be 75.5% in test [19] and 60.7% in [20].
Turning to `N#Cc1c(NC(=O)CN2CCOCC2)sc2c1CCCC2`, the inhibition in test [1] came to 8.48%; in [2] it was 2.96%; in test [3], 8.43%; in test [4], 4.81%; in test [5], 5.33%; in [6], 13.2%. Besides, the inhibition was found to be 8.64% in test [7]; 3.54% in test [8]; 3.5% in [9]; 1.1% in test [10]; 3.52% in test [11]; 2.38% in [12]. For the same compound, the inhibition in test [13] was 9.38%; in [14] it was 2.3%; in [15], 3.35%; in [16] it was -0.09%; in test [17], 1.28%; in test [18], 4.13%. Besides, the inhibition amounted to 6.56% in test [19] and 6.21% in test [20].
For `CCN1CCC(CC(=O)Nc2n[nH]c3nnc(-c4cccc(F)c4F)cc23)CC1`, the inhibition was 3.55% in test [1]; 3.51% in [2]; 1.32% in [3]; 0.88% in test [4]; 2.99% in test [5]; 1.72% in [6]. For the same compound, the inhibition in [7] is 4.05%; in test [8] it was 1.41%; in test [9] it was 0.88%; in [10] it was -1.01%; in test [11], 1.3%; in test [12], 3.38%. Besides, the inhibition in test [13] is 4.71%; in test [14], 0.88%; in test [15], 0.1%; in [16], -2.12%; in test [17] it was 1.45%; in [18] it was 0.77%. Also, the results for the inhibition in test [19] and in [20] were 4.46% and 0.04%, respectively.
Consider `COC(=O)Nc1nc2ccc(Oc3ccc(NC(=O)Nc4cccc(Cl)c4)cc3)cc2[nH]1`, for which the inhibition is 2.41% in [1]; 3.38% in test [2]; 2.91% in test [3]; 3.52% in test [4]; 2.1% in [5]; -1.15% in [6]. The inhibition in test [7] is 0.68%; in test [8], -1.26%; in [9], -0.57%; in test [10], 0.74%; in test [11], 0.42%; in test [12], 0.77%. Also, the inhibition in test [13] is 4.07%; in test [14], 0.38%; in test [15], -0.26%; in test [16] it was -0.87%; in test [17], -0.3%; in test [18], 32.4%. Further, the inhibition in [19] came out at 62.5%; in test [20] it was 72.9%.
For the compound `NS(=O)(=O)c1ccc(N/N=C2\C(=O)Nc3ccc4ncccc4c32)cc1`, the inhibition in test [1] turned out to be 30.1%; in test [2] it was 13.6%; in test [3], 73.5%; in test [4], 1.63%; in test [5], 13.7%; in [6], 5.75%. Further, the inhibition in test [7] is 27.8%; in test [8], -0.5%; in [9], 1.85%; in test [10] it was 2.75%; in test [11], 18.5%; in [12], 2.63%. In addition, the inhibition came to 17.3% in [13]; 1.52% in test [14]; 22.4% in [15]; 14.2% in test [16]; 67.7% in test [17]; 61.6% in test [18]. Further, the inhibition stood at 88.6% in [19] and 63.8% in [20].
